Data: PubChem BioAssay AID1159580 (chemical genetic matrix, 2015)
Where “and” joins values, the source holds several entries; their conditions need not be identical. Equal values may be shown once. The campaign covered roughly 5,500 compounds. About 2,000 (36%) were called active. About 18% were inconclusive and are not listed. Rule as the data show it: active = normalized growth mostly below about 0.91 (no sharp cut-off); inconclusive = no clear call, values can overlap the other calls; inactive = mostly above about 0.92. Some of the results follow.

Assay: chemical genetic growth profiling, strain panel (AID 1159580);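 also: tested at 20 µM; growth read once vehicle control cultures reached saturation at 30 °C; 1 = growth at the plate median or of vehicle wells; lower values mean less growth of the strain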
Details: S. cerevisiae deletion strains, growth OD

Measured: normalized growth

CC(C(=O)O)c1cccc(C(=O)c2ccccc2)c1 (stereo not drawn)
inactive: locus YAL013W, strain DEP1, hits give low values 1.01 | locus YAL021C, strain ccr4, hits give low values 0.995 | locus YAL026C, strain drs2, hits give low values 0.981 | locus YAL030W, strain snc1, hits give low values 0.997 | locus YAL040C, strain CLN3, hits give low values 1 | locus YBL061C, strain skt5, hits give low values 0.998 | locus YBR009C, strain hhf1, hits give low values 0.979 | locus YBR021W, strain FUR4, hits give low values 1.01 | locus YBR023C, strain chs3, hits give low values 0.985 | locus YBR171W, strain sec66, hits give low values 0.98 | locus YBR229C, strain ROT2, hits give low values 1 | locus YBR231C, strain swc5, hits give low values 1 | locus YBR279W, strain paf1, hits give low values 0.972 | locus YCL011C, strain gbp2, hits give low values 0.991 | locus YCL016C, strain dcc1, hits give low values 0.969 | locus YCL029C, strain bik1, hits give low values 0.962 | locus YCL061C, strain MRC1 (second series), hits give low values 1.01 | locus YCL069W, strain vba3, hits give low values 0.983 | locus YCR088W, strain abp1, hits give low values 0.989 | locus YDL005C, strain med2, hits give low values 0.98 | locus YDL035C, strain GPR1, hits give low values 1 | locus YDL040C, strain nat1, hits give low values 0.986 | locus YDL074C, strain BRE1, hits give low values 1.06 | locus YDL101C, strain DUN1, hits give low values 1 | locus YDL134C, strain PPH21, hits give low values 0.994 | locus YDL185W, strain tfp1, hits give low values 0.941 | locus YDL192W, strain arf1, hits give low values 0.978 | locus YDR001C, strain nth1, hits give low values 0.983 | locus YDR069C, strain doa4, hits give low values 0.984 | locus YDR101C, strain arx1, hits give low values 1.02 | locus YDR137W, strain rgp1, hits give low values 0.953 | locus YDR159W, strain sac3, hits give low values 0.928 | locus YDR162C, strain NBP2, hits give low values 0.979 | locus YDR195W, strain ref2 1.02 | locus YDR297W, strain sur2, hits give low values 0.982 | locus YDR318W, strain mcm21, hits give low values 0.969 | locus YDR334W, strain swr1, hits give low values 0.984 | locus YDR335W, strain msn5, hits give low values 1.01 | locus YDR363W, strain ESC2, hits give low values 0.998 | locus YDR388W, hits give low values 0.989 | locus YDR392W, strain spt3, hits give low values 0.871 | locus YDR502C, strain sam2, hits give low values 1 | locus YEL003W, strain gim4, hits give low values 1 | locus YEL037C, strain rad23, hits give low values 0.987 | locus YEL061C, strain CIN8 (second series), hits give low values 0.996 | locus YEL061C, strain CIN8, hits give low values 1 | locus YER002W, strain NOP16, hits give low values 0.992 | locus YER015W, strain faa2, hits give low values 0.966 | locus YER016W, strain bim1, hits give low values 0.974 | locus YER110C, hits give low values 0.957 | locus YER111C, strain swi4, hits give low values 0.979 | locus YER155C, strain BEM2 (second series), hits give low values 0.986 | locus YER155C, strain BEM2, hits give low values 0.994 | locus YER167W, strain BCK2, hits give low values 1 | locus YFR010W, strain ubp6, hits give low values 1 | locus YGL078C, strain dbp3, hits give low values 0.99 | locus YGL086W, strain mad1, hits give low values 1.01 | locus YGL167C, strain pmr1, hits give low values 0.991 | locus YGL173C, strain kem1, hits give low values 1.01 | locus YGL227W, strain vid30, hits give low values 1 | locus YGL240W, strain doc1, hits give low values 0.995 | locus YGL248W, strain PDE1, hits give low values 1.02 | locus YGL253W, strain hxk2, hits give low values 0.984 | locus YGR078C, strain PAC10, hits give low values 1.02 | locus YGR135W, strain pre9, hits give low values 0.958 | locus YGR229C, strain SMI1, hits give low values 1.01 | locus YGR252W, strain gcn5, hits give low values 1.03 | locus YHR013C, strain ard1, hits give low values 0.964 | locus YHR027C, strain rpn1, hits give low values 1.01 | locus YHR030C, strain SLT2, hits give low values 0.982 and 1.04 | locus YHR079C, strain IRE1 (second series), hits give low values 0.974 | locus YHR079C, strain IRE1, hits give low values 1.04 | locus YHR094C, strain hxt1, hits give low values 0.979 | locus YHR129C, strain ARP1, hits give low values 0.987 | locus YHR142W, strain chs7, hits give low values 0.966 | locus YHR200W, strain rpn10, hits give low values 0.955 | locus YIL066C, strain RNR3, hits give low values 1.02 | locus YIL073C, strain SPO22, hits give low values 0.868 | locus YIL125W, strain kgd1, hits give low values 0.984 | locus YIR030C, strain dcg1, hits give low values 0.961 | locus YJL092W, strain hpr5, hits give low values 0.997 | locus YJL095W, strain BCK1 (second series), hits give low values 0.978 | locus YJL095W, strain BCK1, hits give low values 1.05 and 1.01 | locus YJL115W, strain asf1, hits give low values 0.98 | locus YJL129C, strain trk1, hits give low values 0.942 | locus YJL134W, strain LCB3, hits give low values 0.991 | locus YJL154C, strain vps35, hits give low values 0.982 | locus YJL164C, strain tpk1, hits give low values 0.985 | locus YJL166W, strain qcr8, hits give low values 0.999 | locus YJL168C, strain set2, hits give low values 0.978 | locus YJL187C, strain SWE1 (second series), hits give low values 1.03 | locus YJR043C, strain POL32, hits give low values 1.03 | locus YJR066W, strain TOR1, hits give low values 0.965
